Activity change, positive = activation and Potency data for 40 molecules are collected here from PubChem BioAssay (NCATS).

Where “and” joins values, the source holds several entries; their conditions need not be identical. Equal values may be shown once. Calls of active or inactive are those of the source. Where a call stands in place of a potency, no number is given. Calls come from the whole dose curve; as a rule, active = well fitted activation curve with a large enough effect; inconclusive = small, poorly fitted or top-dose-only effect; inactive = no such curve, though single readings can be large or run the other way.

Cytochrome P450 3A4 (Homo sapiens), sequence (P08684 whole entry, looked up): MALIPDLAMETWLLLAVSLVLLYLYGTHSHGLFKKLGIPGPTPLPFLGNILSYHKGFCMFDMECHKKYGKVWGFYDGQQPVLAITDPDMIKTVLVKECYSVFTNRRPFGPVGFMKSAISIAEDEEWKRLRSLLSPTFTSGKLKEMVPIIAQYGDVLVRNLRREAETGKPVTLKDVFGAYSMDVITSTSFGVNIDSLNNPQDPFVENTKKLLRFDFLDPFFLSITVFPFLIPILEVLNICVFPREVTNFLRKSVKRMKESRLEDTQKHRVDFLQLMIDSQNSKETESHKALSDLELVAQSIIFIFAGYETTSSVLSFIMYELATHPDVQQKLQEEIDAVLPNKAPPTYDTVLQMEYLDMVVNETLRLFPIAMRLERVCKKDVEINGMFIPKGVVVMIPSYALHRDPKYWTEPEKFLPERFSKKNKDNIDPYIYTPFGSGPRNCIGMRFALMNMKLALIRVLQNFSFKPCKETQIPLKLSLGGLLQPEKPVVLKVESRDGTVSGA

In the test the target is Cytochrome P450 3A4 (Homo sapiens) (UniProt P08684). As to the kind of experiment: qHTS Assay for Activators of Cytochrome P450 3A4 (AID 885). Note: nearly all actives have a fitted effect of over 65% in size. Conditions: recombinant CYP3A4, Luciferin-PPXE luminescence, 60 min; series mostly up to 57.1 µM. On the procedure:
NIH Molecular Libraries Screening Centers Network [MLSCN]
NIH Chemical Genomics Center [NCGC]
The P450 gene superfamily is involved in the metabolism and clearance of xenobiotics. This assay used human CYP3A4 to measure the dealkylation of luciferin-6' phenylpiperazinylyl (Luciferin-PPXE; […]) to luciferin. The luciferin is then measured by luminescence after the addition of a luciferase detection reagent. Luciferin-PPXE concentration in the assay was equal to its KM for CYP3A4. Inhibitors and some substrates limit the production of luciferin, and decrease measured luminescence; activators increase the production of luciferin and luminescence.
NCGC Assay Protocol Summary:
Two uL of enzyme and substrate mix (final concentrations: 20nM CYP3A4, 25uM Luciferin-PPXE, 200mM KPO4) were dispensed into a white, solid bottom 1536-well microtiter plate. 23nL of compound was transferred by a pin tool. The plate was incubated at RT for 10 min. Two uL of an NADPH regeneration solution (Promega supplied reagent) was dispensed and the reaction was allowed to continue for 60 min at RT. Then the reaction was stopped by reconstituted luciferin detection buffer. After another 20 min of incubation the plate was read on the ViewLux (Perkin Elmer) at 60 sec exposure and 2x2 binning. This protocol was carried out with Promega-Glo reagents and further information can be found at http://www.promega.com/tbs/tb325/tb325.pdf. Data were normalized to the to AC100 inhibition (57 uM ketoconazole).
Keywords: P450, CYP2D6, Luciferase, MLSMR, MLSCN, NIH Roadmap, qHTS, NCGC
`C=CCOC(=O)C(C(C)=O)C(NC(=O)OC)c1ccc(Cl)cc1` (stereo not given): the activity change, positive = activation is -107% [at 11.4 µM] (inactive). Regarding `CC(=O)N1C2(C=CC1(C)C(=O)NCc1ccccn1)CCCCC2` (stereo not given), the Potency result was “inactive”.

As for `COC(=O)C1=C(C)N(Cc2ccccc2)C2=C3C(=O)N(c4ccccc4)C(=O)C3[C@@](O)(C(=O)OC)C(=O)N2C1c1ccccc1` (stereo not given in full), the activity change, positive = activation was -39.6% [at 11.4 µM] (inactive) and -38.9% [at 11.4 µM] (inactive). Turning to `COc1ccccc1/C=C/C1=CC2(C)CC1(C)C(c1ccccc1OC)CC2=O` (stereo not given), the activity change, positive = activation is -56.9% [at 11.4 µM] (inactive). In the case of `CCC[C@@H]1C[C@@]1(CCC)[C@@H](NC(=O)Oc1ccccc1)c1ccc(C(=O)OC)cc1`, the Potency entry was “inactive”. Consider `COC(C1CCCCC1)C(C)C(OCc1cccc(Br)c1)C(C)CO` (stereo not given), for which the activity change, positive = activation is -47.3% [at 11.4 µM] (inactive).

As for `COc1ccc(-c2cc(=O)c3ccccc3o2)cc1OC`, the Potency entry was “inactive”. Still for that read-out and setting: in the case of `COC(=O)c1ccc(C(NC(=O)OCc2ccccc2)/C(F)=C/[C@@H](C)C(=O)NCc2ccc(-c3ccccc3)cc2)cc1` (stereo not given in full) it was “inactive”. Take `CCc1cc2c(nc1CC)CCN(CC/C(C)=N/OC[C@@H](O)COCc1ccco1)C2`: the activity change, positive = activation was -38.2% [at 11.4 µM] (inactive).

For the molecule `FC(F)(F)c1ccc(CN2C[C@@H]3C(c4ccccc4)C4(c5cccnc5)CC3(C4)[C@H]2c2ccccc2)cc1` (stereo not given in full), the Potency result was “inactive”. With `CCCCOC(OCCCC)[C@H](O)CSc1ccc2ccccc2c1`, the activity change, positive = activation is -60.8% [at 11.4 µM] (inactive).

Turning to `COC(=O)[C@@]1(Cc2ccccc2)[C@H]2c3cc(C(=O)N4CCCC4)[nH]c3C[C@H]2CN1C(=O)c1ccccc1`, the Potency result was “inactive”. As for `CO[C@H]1COC(=O)CCC[C@@H](C)[C@H](OC)COC(=O)[C@H]2CCCN2C(=O)C/C=C\[C@@H]1C`, the activity change, positive = activation was -30.7% [at 11.4 µM] (inactive).

For `C=CCC(O)CC1C2C(CC(O)CC=C)C3C1C3C2OC(C)(C)C` (stereo not given), the activity change, positive = activation was -98.2% [at 11.4 µM] (inactive). As to `COc1ccccc1CC(Cc1nc2ccccc2[nH]1)c1nc2ccccc2[nH]1` (stereo not given), the Potency result was “inactive”. Same read-out and setting: in the case of `COC(=O)c1cccc(C23CC4(C2)[C@H](CN(Cc2cccnc2)[C@@H]4c2ccccc2)C3c2ccccc2)c1` (stereo not given in full) it was “inactive”; in that of `Clc1ccc2nc(-c3ccccc3)[nH]c2c1`, “inactive”; in that of `O=C(OCC1OC(OC(=O)c2cc(O)c(O)c(OC(=O)c3cc(O)c(O)c(O)c3)c2)[C@@H](OC(=O)c2cc(O)c(O)c(OC(=O)c3cc(O)c(O)c(O)c3)c2)C(OC(=O)c2cc(O)c(O)c(OC(=O)c3cc(O)c(O)c(O)c3)c2)C1OC(=O)c1cc(O)c(O)c(OC(=O)c2cc(O)c(O)c(O)c2)c1)c1cc(O)c(O)c(OC(=O)c2cc(O)c(O)c(O)c2)c1` (stereo not given in full), “inactive”. `CCC1=C2CC[C@H]3C(=O)NC(=O)[C@H]3[C@H]2[C@@]2(Cc3ccccc3)C(=NCc3ccccc3)OC(=O)N2C1=O`: the Potency entry was “inactive”.

On to `C=CC(C1=CC(=O)C(OC)=C(OC)C1=O)c1ccccc1` (stereo not given), for which the Potency result is “inactive”. Turning to `CC(C)C(=O)N[C@@H]1CCCN1C(=O)/C=C\c1ccccc1`, the activity change, positive = activation was -30.2% [at 11.4 µM] (inactive).

With `COC(=O)c1ccc(C(NC(=O)OCc2ccccc2)/C(I)=C/[C@@H](C)C(=O)NCc2ccncc2)cc1` (stereo not given in full), the Potency entry is “inactive”. Same read-out and setting: in the case of `COC(=O)c1ccc(C(NC(=O)OCc2ccccc2)/C(C)=C/[C@@H](C)C(=O)Nc2ccc(OC)cc2)cc1` (stereo not given in full) it was “inactive”. Consider `C[C@H](O/N=C1/[C@H]2O[C@@H]2[C@@H](O)[C@H]2[C@H]1CCn1c(=O)n(-c3ccccc3)c(=O)n12)c1cn([C@H](CO)Cc2ccccc2)nn1`, for which the activity change, positive = activation was -48.5% [at 11.4 µM] (inactive) and -48.2% [at 11.4 µM] (inactive).

For the molecule `COC(=O)c1ccc(C(NC(=O)OCc2ccccc2)/C(F)=C/[C@@H](C)C(=O)NC2CCCCC2)cc1` (stereo not given in full), the Potency result is “inactive”. With `CC1CCC2C(=O)OC(Cc3ccccc3)CN2C1c1ccc(Br)cc1` (stereo not given), the activity change, positive = activation is -52.5% [at 11.4 µM] (inactive) and -47.1% [at 11.4 µM] (inactive). For the molecule `O=C1C[C@@H](O)[C@@H](O)[C@H]2[C@@H]3C(=O)N(Cc4ccc5c(c4)OCO5)C(=O)[C@@H]3CC[C@H]12`, the activity change, positive = activation is -78.5% [at 11.4 µM] (inactive) and -81.2% [at 11.4 µM] (inactive). Regarding `Cn1c(=O)c(C(=O)COC(=O)c2cc(-c3ccco3)nc3ccccc23)c(N)n(CC2CC2)c1=O`, the Potency result was “inactive”. As to `CC(=O)OCC1OC(C#CCC2CCCCC2)C=CC1OC(C)=O` (stereo not given), the activity change, positive = activation was -56.3% [at 11.4 µM] (inactive). For the molecule `COc1cccc([C@@H]2Oc3ccc(OC)cc3/C(=N/O[C@@H](C)c3cn([C@H]4COC[C@H]4O)nn3)[C@@H]2O)c1`, the activity change, positive = activation was -74.6% [at 11.4 µM] (inactive). Still for that read-out and setting: the result for `Cc1ccc(S(=O)(=O)N[C@@H](CCc2ccccc2)CC(=O)C(C)(C)C)cc1` reads -96.1% [at 11.4 µM] (inactive). As to `CCC1=C(OC(=O)N(CC)CC)N2C(=O)OC(=NCC3CC3)[C@]2(C)[C@H]2C1=CC[C@H]1C(=O)N(CC)C(=O)[C@H]12`, the Potency result was “inactive”. The same measure, in the same setting: in the case of `CCCCCCN(C(=O)CCCCCN1C(=O)NC(c2ccc([N+](=O)[O-])cc2)C(C(=O)OCc2ccccc2)=C1C)C(C(=O)NCCCC)c1ccc(OCC(=O)OC)c(C(=O)OC)c1` (stereo not given) it was “inactive”; in that of `COC(=O)[C@@H]1C[C@H]2CC[C@H](O)C[C@H]2N1Cc1ccccc1OC(=O)c1cccs1`, “inactive”. For the molecule `C/C(CCC(=O)OC[C@@H]1O[C@H](C#Cc2ccccc2)C=C[C@@H]1Oc1ccc(C)cc1)=N/O[C@@H](C)c1cn([C@H](CO)Cc2ccccc2)nn1`, the activity change, positive = activation was -114% [at 11.4 µM] (inactive) and -117% [at 11.4 µM] (inactive). Still for that read-out and setting: the result for `C#CCCCO/N=C1/C[C@@H](O)[C@@H](O)[C@@H]2[C@H]3C(=O)N(c4ccc(F)cc4F)C(=O)[C@@H]3CC[C@@H]12` reads -61.6% [at 11.4 µM] (inactive); that for `C=C(C)C(O)/C=C/CCCCCCC` (stereo not given), -33.5% [at 11.4 µM] (inactive); that for `O=C1[C@H]2[C@H]3[C@H](O)[C@H](O)C/C(=N/OC[C@@H](O)COCc4ccco4)[C@@H]3CC[C@@H]2C(=O)N1Cc1ccc2c(c1)OCO2`, -99.9% [at 11.4 µM] (inactive).

Turning to `C[C@@H]1OC2C3=C(C(=O)[C@H]4O[C@@H]4[C@H]3O)[C@@H]1[C@H]1[C@H](C)OC=C3[C@H](O)[C@H]4O[C@H]4/C(=N\OCc4ccccc4)[C@@]321`, the activity change, positive = activation was -58.8% [at 11.4 µM] (inactive).

On to `O=C(O)[C@H]1[C@H]2C[C@H]3c4[nH]c5ccccc5c4CCN3C[C@@H]2CC[C@@H]1O`, for which the Potency result was “inactive”.
